{"source": "PubChem BioAssay (Tox21)", "note": "Records with an inconclusive call do not appear. A number with no mark means an inactive call. Activity calls are given as the source filed them. Calls follow the shape of the full dose curve. % is scaled to controls: 0 for no effect and ±100 for the full control effect.", "data": [{"assay": "p53 small molecule agonists, cell-based qHTS assay: qHTS cell viability counter screen (AID 1963581); also: nearly all actives have a fitted effect of over 45% in size", "settings": "p53RE-bla HCT-116 viability, ATP luminescence, 16 h; series mostly up to 66 µM; activity change, negative = cytotoxicity: at the top concentration", "source_text": "National Center for Advancing Translational Sciences [NCATS]\nDivision of Preclinical Innovation [DPI]\nU.S. Environmental Protection Agency [EPA]\nNational Institutes of Environmental Health Sciences [NIEHS]\nNational Toxicology Program [NTP]\nU.S. Food and Drug Administration [FDA]\np53, a tumor suppressor protein, is activated following cellular insult, including DNA damage and other cellular stresses. The activation of p53 regulates cell fate by inducing DNA repair, cell cycle arrest, apoptosis, or cellular senescence. The activation of p53, therefore, is a good indicator of DNA damage and other cellular stresses. The CellSensor p53RE-bla HCT-116 cell line (Invitrogen) contains a stably integrated beta-lactamase reporter gene under control of the p53 response elements. The activation of the reporter gene under culture conditions can be detected by fluorescence intensity. This cell line was used to screen the Tox21 compound library in a 1536-well plate format and to identify agonists that activate the p53 signaling pathway. The cytotoxicity of the Tox21 compound library against the p53 RE-bla HCT-116 cell line was tested in parallel by measuring the intra cellular ATP content in the same wells.\nTox21 Assay Protocol Summary:\nThe p53RE-bla cells were dispensed at 4,000 cells/5 ul/well in 1536-well black wall/clear bottom plates using a Multidrop dispenser. After the assay plates were incubated at a 37 C/5% CO2 incubator for 5 hours, 23 nL of compounds dissolved in DMSO, positive controls or DMSO only was transferred to the assay plate by a pin tool. The plates were incubated at 37 C for 16 hours. After 1 uL of LiveBLAzerTM B/G FRET substrate was added using a Flying Reagent Dispenser, the plates were incubated at room temperature for 2 hours, and fluorescence intensity was measured by an Envision plate reader. For cell viability readout that measures cytotoxicity, 4 ul/well of CellTiter-Glo reagent was added into the assay plates using a Flying Reagent Dispenser. After 30 min incubation at room temperature, the luminescence intensity in the plates was measured using a ViewLux plate reader.", "values": [{"smiles": "O=C1NC(c2ccccc2)(c2ccccc2)C(=O)N1COP(=O)(O)O", "activity change, negative = cytotoxicity": "2.66% [at 30.3 µM]"}, {"smiles": "O=P(O)(O)O", "Potency": "inactive"}, {"smiles": "CCCC(C)CO", "note": "(stereo not given)", "activity change, negative = cytotoxicity": "21.9%"}, {"smiles": "O=C(O)CN(CCN(CC(=O)O)CC(=O)O)CCN(CC(=O)O)CC(=O)O", "activity change, negative = cytotoxicity": "-11.9% [at 13.5 µM]"}, {"smiles": "CC(=O)Nc1ccc(C)cc1", "activity change, negative = cytotoxicity": "0%"}, {"smiles": "Cc1cc(O)cc2c1O[C@](C)(CCC[C@H](C)CCC[C@H](C)CCCC(C)C)CC2", "activity change, negative = cytotoxicity": "12% [at 30.3 µM]"}, {"smiles": "O=C1NCCN1CCO", "activity change, negative = cytotoxicity": "-22.4%"}, {"smiles": "Cn1c(=O)c2[nH]c(Br)nc2n(C)c1=O", "activity change, negative = cytotoxicity": "16.1% [at 30.3 µM]"}, {"smiles": "CC1=CC[C@@]23C[C@@H]1C(C)(C)[C@@H]2CC[C@H]3C", "activity change, negative = cytotoxicity": "4.98%"}, {"smiles": "COS(=O)(=O)O", "activity change, negative = cytotoxicity": "5.13%"}, {"smiles": "C=CCCCCCCCCCCC", "activity change, negative = cytotoxicity": "18.8% [at 5.99 µM]"}, {"smiles": "COC(=O)CCC(=O)O", "activity change, negative = cytotoxicity": "1.06%"}, {"smiles": "CC(CO)CO", "activity change, negative = cytotoxicity": "8.98%"}, {"smiles": "O=c1[nH][nH]c(=O)c2cc([N+](=O)[O-])ccc12", "activity change, negative = cytotoxicity": "14.5%"}, {"smiles": "C=CC(C)(O)CC/C=C(\\C)CCC=C(C)C", "note": "(stereo not given)", "activity change, negative = cytotoxicity": "0.899%"}, {"smiles": "CN(C)c1cc(NC(=O)CNC(C)(C)C)c(O)c2c1C[C@H]1C[C@H]3[C@H](N(C)C)C(=O)C(C(N)=O)=C(O)[C@@]3(O)C(=O)C1=C2O", "activity change, negative = cytotoxicity": "20.5% [at 30.3 µM]"}, {"smiles": "O=C(/C=C/c1ccccc1)OCc1ccccc1", "Potency": "inactive"}, {"smiles": "O=S(=O)(O)c1ccc2cc(O)c(S(=O)(=O)O)cc2c1", "activity change, negative = cytotoxicity": "-4.5%"}, {"smiles": "Cc1onc(-c2ccccc2)c1C(=O)Cl", "activity change, negative = cytotoxicity": "-16.3% [at 30.3 µM]"}, {"smiles": "CC/C=C\\CCOC(=O)CCCCC", "activity change, negative = cytotoxicity": "-2.12%"}, {"smiles": "OC1CCCC1", "Potency": "inactive"}, {"smiles": "Nc1ccc(O)cc1", "activity change, negative = cytotoxicity": "2.68% [at 30.3 µM]"}, {"smiles": "N#Cc1ccc(C2CCCc3cncn32)cc1", "note": "(stereo not given)", "activity change, negative = cytotoxicity": "15.2% [at 30.3 µM]"}, {"smiles": "CC(=O)c1ccc2ccccc2c1", "activity change, negative = cytotoxicity": "-13.3%"}, {"smiles": "CSc1ccc(C(=O)c2[nH]c(=O)[nH]c2C)cc1", "activity change, negative = cytotoxicity": "1.75% [at 30.3 µM]"}, {"smiles": "COc1cc(C(=S)N2CCOCC2)cc(OC)c1OC", "activity change, negative = cytotoxicity": "12.9% [at 30.3 µM]"}, {"smiles": "C[C@@H]1CCC[C@H](C)N1", "activity change, negative = cytotoxicity": "-2.7% [at 30.3 µM]"}, {"smiles": "C1=C\\CC/C=C\\CC/C=C\\CC/1", "activity change, negative = cytotoxicity": "-1.27%"}, {"smiles": "COc1cc(C(=S)N2CCOCC2)ccc1O", "activity change, negative = cytotoxicity": "-3.89% [at 30.3 µM]"}, {"smiles": "Cc1ccc(C(C)(C)C)cc1", "Potency": "inactive"}, {"smiles": "CCN[C@H]1CN(CCCOC)S(=O)(=O)c2sc(S(N)(=O)=O)cc21", "activity change, negative = cytotoxicity": "0.646% [at 30.3 µM]"}, {"smiles": "N=C(N)c1ccccc1", "activity change, negative = cytotoxicity": "0.55%"}, {"smiles": "O=P(OC(CCl)CCl)(OC(CCl)CCl)OC(CCl)CCl", "Potency": "inactive"}, {"smiles": "CCCOCCOCCO", "activity change, negative = cytotoxicity": "-1.57%"}, {"smiles": "CCCSSCCC", "activity change, negative = cytotoxicity": "6.06%"}, {"smiles": "CC(Cl)COP(=O)(OCC(C)Cl)OCC(C)Cl", "note": "(stereo not given)", "activity change, negative = cytotoxicity": "-11.2%"}, {"smiles": "CC(CCO)CCc1ccccc1", "note": "(stereo not given)", "activity change, negative = cytotoxicity": "12.6%"}, {"smiles": "COc1ccc(C#N)cc1", "activity change, negative = cytotoxicity": "3.18%"}, {"smiles": "Oc1cc(O)c2c(c1)O[C@H](c1ccc(O)c(O)c1)[C@H](O)C2", "activity change, negative = cytotoxicity": "9.75% [at 30.3 µM]"}, {"smiles": "CC(C)CCOCCC(C)C", "activity change, negative = cytotoxicity": "-4.63%"}]}]}
